The results in this text go back to PubChem BioAssay.

Molecules are shown by their SMILES. Inconclusive results are not listed. Active and inactive are the calls of the source. Rule as the data show it, unless noted: active = inhibition above about 30%; inactive = the rest.

The nature of assay [1]: reducers of endogenous Her2 protein level, primary screen, SKBR3 breast tumor cells, AlphaScreen, ATP viability (AID 461;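 active = Her2 level under about 52% in both replicate screens, with viability over 70% of control, limit read from the data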;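 as to Her2 level: lower value means less Her2 protein in the cells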;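 as to viability: percent of carrier control wells set as 100% viability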). The settings on record: 18-24 h, measured here: SKBR3 viability, ATP luminescence, at 10 µM. (Alpha assays give light when donor and acceptor beads are brought close together.)
In assay [2] the target is Receptor tyrosine-protein kinase erbB-2 (Homo sapiens) (UniProt P04626). The description is as above. Particulars: 18-24 h, at 10 µM, stronger effect = lower value.
Sequence of Receptor tyrosine-protein kinase erbB-2 (Homo sapiens) (P04626 whole entry, looked up): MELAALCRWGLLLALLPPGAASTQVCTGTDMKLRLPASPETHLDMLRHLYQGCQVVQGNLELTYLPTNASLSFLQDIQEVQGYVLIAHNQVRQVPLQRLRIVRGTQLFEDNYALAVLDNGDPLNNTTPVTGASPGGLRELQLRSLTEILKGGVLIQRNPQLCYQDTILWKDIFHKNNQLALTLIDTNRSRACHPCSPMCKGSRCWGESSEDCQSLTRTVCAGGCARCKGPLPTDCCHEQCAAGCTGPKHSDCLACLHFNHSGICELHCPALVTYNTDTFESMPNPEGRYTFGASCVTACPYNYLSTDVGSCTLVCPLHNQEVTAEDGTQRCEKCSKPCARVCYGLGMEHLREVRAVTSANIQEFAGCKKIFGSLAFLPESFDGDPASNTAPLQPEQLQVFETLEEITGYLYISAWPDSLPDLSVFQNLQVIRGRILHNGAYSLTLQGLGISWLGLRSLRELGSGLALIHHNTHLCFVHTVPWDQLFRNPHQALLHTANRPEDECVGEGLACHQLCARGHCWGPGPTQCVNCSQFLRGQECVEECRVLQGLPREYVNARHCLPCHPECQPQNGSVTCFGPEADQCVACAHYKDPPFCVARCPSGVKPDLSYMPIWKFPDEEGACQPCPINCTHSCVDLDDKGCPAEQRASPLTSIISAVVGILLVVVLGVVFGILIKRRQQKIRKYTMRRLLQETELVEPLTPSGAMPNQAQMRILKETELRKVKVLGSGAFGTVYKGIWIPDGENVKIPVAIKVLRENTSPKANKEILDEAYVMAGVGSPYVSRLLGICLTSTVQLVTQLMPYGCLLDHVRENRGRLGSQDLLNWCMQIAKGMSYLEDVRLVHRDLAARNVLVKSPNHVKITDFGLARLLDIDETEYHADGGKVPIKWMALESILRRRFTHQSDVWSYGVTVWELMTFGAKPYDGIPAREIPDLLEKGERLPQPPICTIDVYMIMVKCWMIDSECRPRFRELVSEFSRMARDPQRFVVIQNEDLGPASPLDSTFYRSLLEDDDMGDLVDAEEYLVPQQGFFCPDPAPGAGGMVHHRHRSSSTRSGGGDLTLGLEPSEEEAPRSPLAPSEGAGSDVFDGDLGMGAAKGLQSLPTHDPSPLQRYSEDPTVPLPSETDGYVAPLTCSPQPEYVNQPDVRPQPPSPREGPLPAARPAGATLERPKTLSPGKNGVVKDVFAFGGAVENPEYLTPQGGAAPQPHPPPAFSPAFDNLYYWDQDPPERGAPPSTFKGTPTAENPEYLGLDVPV
The nature of assay [3]: SK-BR-3 cell growth inhibitors, pilot screen, 24 h, human (AID 572;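 active = viability at or below 10% of carrier control in both of two separate runs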;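 also: compound exposure lasted between 18 and 24 h rather than exactly 24 h; 100% = carrier-treated control wells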). The settings on record: SK-BR-3 viability, CellTiter-Glo luminescence, at 10 µM, stronger effect = lower value. On the technique in general: Cellular ATP, detected with luciferase, serves as a proxy for viable cell number.
A short description of assay [4]: HUVEC growth inhibition – cell-based, human, primary screen (AID 575;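 active = viability at or below 30% in both replicate assays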;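 also: 100% = median of untreated cell wells with 0.1% DMSO on each plate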). The settings on record: HUVEC proliferation, CellTiter-Glo luminescence, 72 h; at 10 µM; stronger effect = lower value.
A short description of assay [5]: growth inhibitors of H69AR lung tumor, primary screen, human, duplicate replicates (AID 580;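 active = viability at or under a set limit in both replicates, limit being median viability minus 3 SD, cut at about 48% in these data, passing the limit was not always enough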;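 also: 100% = mean luminescence of untreated wells and 0% = no signal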). Particulars: H69AR lung tumor cells viability, ATP luminescence, 72 h; at 10 µM; stronger effect = lower value.
Assay [6] in a line: reversal of MRP1-mediated doxorubicin resistance, pilot screen, H69AR cells, doxorubicin co-treatment (AID 601;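 active = viability loss from added drug above about 55%, and viability with drug at most 40%, in both replicates, limit read from the data, passing the limit was not always enough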). Particulars: CellTiter-Glo, 72 h, at 10 µM; for differential viability (reversal): stronger effect = higher value.
Assay [7] is described as follows: 384-well plate pilot, post-Golgi transport modulator project, inhibition of yeast transport mutant growth (AID 636; in the data active = inhibition above about 31%). The settings on record: absorbance 615 nm, about 18 h, stronger effect = higher value.
Assay [8] is described as follows: growth suppression of yeast trafficking mutant, preliminary HTS, modulators of trafficking downstream of Golgi apparatus project, 1536-format plate, OD 615 nm (AID 637). The settings on record: yeast transport mutant growth, absorbance 615 nm, 18 h; stronger effect = higher value.
A short description of assay [9]: OD615 S. cerevisiae growth inhibition, permissive medium, pilot counter-assay, permissive growth control for S. cerevisiae lifespan shortening project (AID 705;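 active = growth inhibition above 25% in both replicates, a cutoff set 3 SD above the mean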). The settings on record: OD615, 24 h, at 10 µM, stronger effect = higher value.
A short description of assay [10]: Restrictive medium S. cerevisiae growth inhibition, OD615, pilot screen of yeast lifespan reduction project, restrictive growth control (AID 706;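 active = growth inhibition above a set limit, 3 SD over mean compound inhibition, in both replicates, cut at about 43% in these data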;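 also: modified DeaD lifespan yeast strain shifted to restrictive glucose medium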). Particulars: OD615, 48 h, at 10 µM, stronger effect = higher value.
Assay [11] is described as follows: viability gain of MRP-1-high H69AR cells under doxorubicin, pilot screen, MRP-1 activator project, CellTiter-Glo, duplicate (AID 807;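 active = viability increase at or above a cutoff of the median across tested compounds plus 3 SD, cut at about 8.5% in these data, passing the limit was not always enough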;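 also: compound pretreatment 18-22 h then 72 h combined with doxorubicin; 0% = doxorubicin alone and 100% = vehicle without doxorubicin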). Particulars: H69AR viability with doxorubicin, CellTiter-Glo luminescence; at 10 µM; stronger effect = higher value.
A short description of assay [12]: growth suppression of beta-catenin knockout HCT116, pilot screen, human colon tumor cells (AID 823;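 active = cell viability at or below a set limit in both duplicate runs, the limit being the all-compound median minus 4 SD, cut at about 23% in these data, passing the limit was not always enough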;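 also: 0% = wells killed by 20 µM Hyamine and 100% = untreated DMSO cell wells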). The settings on record: CellTiter-Glo, 60 h, at 10 µM, stronger effect = lower value.
The nature of assay [13]: growth suppression of PTEN-deleted HCT116, pilot screen, cell-based, HCT116 clonal line, CellTiter-Glo (AID 824;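 active = viability at or below 27.92% in each of two runs, the all-compound median minus 4 SD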;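 also: 0% = 20 µM Hyamine control and 100% = vehicle cell control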). The settings on record: 60 h, at 10 µM, stronger effect = lower value.
Assay [14] can be described thus: inhibitors of the yeast RAM network, pilot screen, dse1pr::URA3 reporter, 5-FOA selection (AID 869;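 active = inhibition over a set limit, the all-compound mean plus 3 SD, in both replicate runs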;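 also: 0% = DMSO wells with no growth and 100% = 10 µM 1-NA-PP1 with full growth; RAM network block rescues cells from 5-FOA so hits raise OD615 growth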). Particulars: S. cerevisiae dse1pr::URA3 5-FOA growth, OD615, 2 d; at 10 µM; stronger effect = higher value; strain carries analog-sensitive mutant Cbk1 kinase.
Assay [15] can be described thus: RAM signaling pathway blockade in yeast – S. cerevisiae, Pdr1DBD-CYC8 efflux-inhibited sensitized strain, primary screen (AID 1298;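 active = RAM network inhibition above 8.4% in each of two replicates, 3 SD over the compound average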;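 also: 0% = DMSO untreated cells without growth and 100% = 10 µM 1-NA-PP1 full growth; higher means more yeast growth rescued from 5-FOA killing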). The settings on record: S. cerevisiae cbk1-as DSE1-URA3 strain, 5-FOA growth OD615, 2 d; at 50 µM; stronger effect = higher value.
The mark [16] stands for this setting: H69AR cells + 2 uM doxorubicin, measured here: viability with 2 uM doxorubicin, stronger effect = lower value.
Where [17] appears, read: H69AR cells, compound alone cytotoxicity.

With `COc1ccc(NC(=O)CSc2nc3c(c(=O)n2-c2ccc(F)cc2)SCC3)cc1`, the viability (commonly a read-out of living cells in per cent, often relative to untreated cells) in [1] was 100%; in assay [3] it was 100% (inactive); in assay [4], 81.3% (inactive); in assay [5] it was 95.5% (inactive); in assay [6] (setting [16]), 92.2%; in [6] (setting [17]), 95.5%. Further, the values for the viability in [12] and in assay [13] were 94% (inactive) and 90.7% (inactive), respectively. Moreover, the Her2 level in assay [2] is 102% (inactive). Also, the differential viability (reversal) in [6] (H69AR cells + 2 uM doxorubicin) was 3.3% (inactive). Also, the inhibition (commonly the change of the read-out against control, counted positive when it falls) was -6.27% (inactive) in assay [7], -1.15% (inactive) in [8] and -0.265% (inactive) in [14]. The growth inhibition was -8.95% (inactive) in assay [9] and -14.3% (inactive) in assay [10]. Also, the viability increase in assay [11] is 0.22% (inactive). Moreover, in assay [15], the RAM network inhibition was 3.09% (inactive).

As to `O=C(NCCSc1c[nH]c2ccccc12)c1ccc(Br)o1`, the viability was 104% in assay [1]; 104% (inactive) in assay [3]; 47.8% (inactive) in [4]; 54.6% (inactive) in assay [5]; 75.8% in assay [6] (setting [16]); 54.6% in [6] (setting [17]). Besides, the values for the viability in [12] and in assay [13] were 106% (inactive) and 93.6% (inactive), respectively. For the same molecule, the Her2 level in assay [2] was 94.5% (inactive). Further, in [6] (H69AR cells + 2 uM doxorubicin), the differential viability (reversal) is -21.1% (inactive). The inhibition in [7] was -2.93% (inactive); in assay [8], 1.17% (inactive); in assay [14], 1.83% (inactive). In addition, the growth inhibition in [9] was -10.7% (inactive); in [10], -12.6% (inactive). Further, the viability increase in assay [11] was -3.97% (inactive). The RAM network inhibition in assay [15] is 3.28% (inactive).

As for `COc1ccc(OC)c(NC(=O)c2nnn(Cc3ccc(Br)cc3F)c2N)c1`, the viability is 80% in [1]; 80% (inactive) in assay [3]; 40.9% (inactive) in assay [4]; 75.7% (inactive) in assay [5]; 58.9% in [6] (setting [16]); 75.7% in assay [6] (setting [17]). For the same molecule, the viability was 69.5% (inactive) in [12] and 66.1% (inactive) in assay [13]. Besides, in assay [2], the Her2 level was 88% (inactive). For the same molecule, in assay [6] (H69AR cells + 2 uM doxorubicin), the differential viability (reversal) was 16.7% (inactive). Moreover, the inhibition in assay [7] is 1.07% (inactive); in assay [8] it was -0.49% (inactive); in assay [14], 1.21% (inactive). The growth inhibition in assay [9] is -0.51% (inactive); in assay [10] it was -7.43% (inactive). The viability increase in assay [11] was 0.57% (inactive). For the same molecule, in assay [15], the RAM network inhibition was 4.25% (inactive).

Regarding `CCOc1ccc(C2CC(c3cccc(OC)c3)Nc3nc(N)nn32)cc1` (stereo not drawn), the viability was 91.5% in assay [1]; 91.5% (inactive) in assay [3]; 95.8% (inactive) in assay [4]; 90.7% (inactive) in assay [5]; 93% in assay [6] (setting [16]); 90.7% in assay [6] (setting [17]). Besides, the viability in assay [12] is 99% (inactive); in assay [13], 87.1% (inactive). The Her2 level in [2] was 114% (inactive). In addition, in [6] (H69AR cells + 2 uM doxorubicin), the differential viability (reversal) was -2.32% (inactive). Besides, the figures for the inhibition in assay [7], in assay [8] and in [14] were 3.85% (inactive), 5.5% (inactive) and 1.65% (inactive), respectively. In addition, the growth inhibition was 5.33% (inactive) in assay [9] and 13.6% (inactive) in assay [10]. For the same molecule, the viability increase in assay [11] is -0.23% (inactive). Also, the RAM network inhibition in [15] was 4.8% (inactive).

On to `CC1CCc2nn(CC(=O)NCc3ccc(F)cc3)cc2C1` (stereo not drawn), for which the viability in [1] was 122%; in [3] it was 122% (inactive); in assay [4] it was 79.4% (inactive); in assay [5], 89.4% (inactive); in assay [6] (setting [16]), 93.6%; in assay [6] (setting [17]) it was 89.4%. Further, the viability in assay [12] is 86.4% (inactive); in assay [13], 87.6% (inactive). Moreover, the Her2 level in assay [2] was 102% (inactive). The differential viability (reversal) in assay [6] (H69AR cells + 2 uM doxorubicin) was -4.28% (inactive). The inhibition in [7] is -0.51% (inactive); in [8], -2.33% (inactive); in assay [14], -0.73% (inactive). Besides, the figures for the growth inhibition in assay [9] and in assay [10] were -3.91% (inactive) and 8.68% (inactive), respectively. For the same molecule, in assay [11], the viability increase is -2.02% (inactive). Moreover, the RAM network inhibition in assay [15] is 1.16% (inactive).

Consider `O=C(CSc1nnc(Cn2c(=O)sc3ccccc32)n1-c1ccccc1)NCC1CCCO1` (stereo not drawn), for which the viability was 80.5% in [1]; 80.5% (inactive) in [3]; 82.3% (inactive) in assay [4]; 99.8% (inactive) in [5]; 87.2% in assay [6] (setting [16]); 99.8% in [6] (setting [17]). Further, the viability in [12] was 99.1% (inactive); in [13], 98.6% (inactive). Moreover, in [2], the Her2 level was 108% (inactive). For the same molecule, the differential viability (reversal) in assay [6] (H69AR cells + 2 uM doxorubicin) is 12.6% (inactive). The figures for the inhibition in assay [7], in assay [8] and in assay [14] were -1.92% (inactive), 0.83% (inactive) and 1.41% (inactive), respectively. Moreover, the growth inhibition is -4.79% (inactive) in [9] and 10.2% (inactive) in assay [10]. In assay [11], the viability increase was -2.08% (inactive). Besides, in assay [15], the RAM network inhibition was 0.47% (inactive).

In the case of `Oc1ccc2ccccc2c1CN1CCN(c2ccccc2F)CC1`, the viability is 110% in [1]; 110% (inactive) in assay [3]; 90.1% (inactive) in assay [4]; 76.6% (inactive) in [5]; 73.5% in [6] (setting [16]); 76.6% in assay [6] (setting [17]). Besides, the figures for the viability in assay [12] and in assay [13] were 95.4% (inactive) and 93.9% (inactive), respectively. Also, in assay [2], the Her2 level is 90% (inactive). In addition, in [6] (H69AR cells + 2 uM doxorubicin), the differential viability (reversal) was 3.1% (inactive). Besides, the inhibition in [7] was -3.47% (inactive); in [8] it was -0.33% (inactive); in assay [14], 0.72% (inactive). Also, the values for the growth inhibition in assay [9] and in assay [10] were -13.8% (inactive) and -10.6% (inactive), respectively. In addition, the viability increase in assay [11] was -5.72% (inactive). Also, in assay [15], the RAM network inhibition is 0.16% (inactive).

Turning to `CC1CN(c2ccc(Oc3ccccc3)cc2)c2nc3c(c(=O)n(CC(N)=O)c(=O)n3C)n2C1` (stereo not drawn), the viability in assay [1] was 107%; in [3], 107% (inactive); in assay [4], 77.5% (inactive); in [5], 79.1% (inactive); in assay [6] (setting [16]), 74.4%; in [6] (setting [17]), 79.1%. Besides, the figures for the viability in [12] and in [13] were 104% (inactive) and 94.4% (inactive), respectively. In addition, the Her2 level in assay [2] is 101% (inactive). In assay [6] (H69AR cells + 2 uM doxorubicin), the differential viability (reversal) was 4.74% (inactive). In addition, the inhibition in [7] is -4.67% (inactive); in assay [8] it was -5.17% (inactive); in assay [14], 2.65% (inactive). The values for the growth inhibition in assay [9] and in [10] were -3.86% (inactive) and 6.34% (inactive), respectively. The viability increase in assay [11] was -3.54% (inactive). The RAM network inhibition in [15] is 6.01% (inactive).

As to `CCn1c(SCC(=O)Nc2cc(C)ccc2C)nc2c(c1=O)SC(C)C2` (stereo not drawn), the viability in assay [1] is 90.5%; in [3] it was 90.5% (inactive); in assay [4], 74% (inactive); in assay [5], 83.1% (inactive); in assay [6] (setting [16]) it was 67.8%; in [6] (setting [17]), 83.1%. Also, the viability in [12] was 93.6% (inactive); in assay [13], 91.5% (inactive). For the same molecule, the Her2 level in assay [2] was 116% (inactive). Also, in assay [6] (H69AR cells + 2 uM doxorubicin), the differential viability (reversal) is 15.4% (inactive). The inhibition was -1.73% (inactive) in [7], -0.5% (inactive) in assay [8] and 1.16% (inactive) in [14]. The growth inhibition in assay [9] is -9.3% (inactive); in [10], -6.79% (inactive). Also, in [11], the viability increase is -4.15% (inactive). Also, the RAM network inhibition in assay [15] was 4.64% (inactive).
